From PubChem BioAssay
Calls of active or inactive are those of the source. Unless noted, the rule behind the calls is not given here.

Experiments:
[1] = resazurin metabolic signal in HepG2 cells – cell-based, resazurin fluorescence, 24 h, PK04 Diversity Set, profiling panel (AID 1172); conditions: HepG2 viability, higher = more signal; note: test concentration not given here
[2] = budding yeast growth changes without added modifier – OD600, strain BY4716, 24 h, basal condition, primary screen (AID 1173); conditions: S. cerevisiae BY4716 growth, OD600, 24 h; higher = more signal, called active from +8 up or from −8 down
[3] = viability profiling in MM1S myeloma cells – cell-based, resazurin fluorescence, basal, 24 h, PK04 Diversity Set, profiling panel (AID 1174); conditions: higher = more signal, called active from +8 up or from −8 down;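 note: MM1S multiple myeloma cell line; test concentration not given here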
[4] = molecular target: Dihydroorotate dehydrogenase (quinone), mitochondrial (Plasmodium falciparum (isolate 3D7)) (UniProt Q08210); assay: inhibition of P. falciparum DHODH – biochemical, C-terminal His tag, absorbance 600 nm, primary screen (AID 1175); conditions: PfDHODH enzyme, DCIP absorbance 600 nm; higher = more signal, called active from +8 up or from −8 down;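 note: recombinant parasite enzyme with a five histidine tag at its C terminus; test concentration not given here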
[5] = inhibition of PAO1 biofilm formation – strain PAO1, LB-PBS medium, absorbance 600 nm, primary screen (AID 1176); note: test concentration not given here; conditions: P. aeruginosa PAO1 growth/biofilm, A600, 12 h; higher = more signal
[6] = growth modulation of vineyard yeast isolate – strain RM11-1a, OD600, basal, 24 h, primary screen (AID 1177);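 note: cultures grown under basal conditions with no added stressor; test concentration not given here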; conditions: S. cerevisiae RM11-1a growth, OD600, 24 h; higher = more signal, called active from +8 up or from −8 down
[7] = growth of efflux-deficient E. coli DRC39 – strain DRC39, OD650, 24 h, E. coli filamentation inducers, primary screen (AID 1178);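 note: growth measured as culture turbidity by optical density at 650 nm; test concentration not given here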; conditions: E. coli DRC39 acrAB, higher = more signal, called active from +8 up or from −8 down
[8] = growth of efflux-deficient E. coli DRC39 – strain DRC39, OD650, 48 h, E. coli filamentation inducers, primary screen (AID 1179);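 note: screen aims at cell division blockers that make cells filament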; conditions: E. coli DRC39 delta-acrAB growth, higher = more signal, called active from +8 up or from −8 down
[9] = viability profiling in RPMI8226 myeloma cells – cell-based, resazurin fluorescence, basal, 24 h, PK04 Diversity Set, profiling panel (AID 1180); conditions: higher = more signal;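 note: RPMI8826 multiple myeloma cell line at 5000 cells per well; test concentration not given here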
[10] = molecular target: E3 ubiquitin-protein ligase XIAP (Homo sapiens) (UniProt P98170); assay: small molecules binding XIAP protein – biophysical, small-molecule microarray, fluorescence 635 nm, primary screen (AID 1181); conditions: higher = more signal;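 note: score merges 667 nm emission and signal to noise over triplicate slides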
E3 ubiquitin-protein ligase XIAP (Homo sapiens), sequence (P98170 whole entry, looked up): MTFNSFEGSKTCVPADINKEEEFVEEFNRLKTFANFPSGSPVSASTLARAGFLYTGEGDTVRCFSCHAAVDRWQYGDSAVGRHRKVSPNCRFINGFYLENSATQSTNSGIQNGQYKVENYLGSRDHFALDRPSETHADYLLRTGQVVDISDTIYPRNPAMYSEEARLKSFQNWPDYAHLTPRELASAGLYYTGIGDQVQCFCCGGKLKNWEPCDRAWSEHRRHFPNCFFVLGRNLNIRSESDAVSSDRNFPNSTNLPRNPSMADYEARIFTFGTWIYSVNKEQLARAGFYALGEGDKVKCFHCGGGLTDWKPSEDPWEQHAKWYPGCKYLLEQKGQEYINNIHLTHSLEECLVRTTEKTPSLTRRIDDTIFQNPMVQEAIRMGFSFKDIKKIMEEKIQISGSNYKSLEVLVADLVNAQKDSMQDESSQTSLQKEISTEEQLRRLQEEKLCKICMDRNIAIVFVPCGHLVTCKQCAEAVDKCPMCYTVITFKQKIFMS

Dihydroorotate dehydrogenase (quinone), mitochondrial (Plasmodium falciparum (isolate 3D7)), sequence (Q08210 whole entry, looked up): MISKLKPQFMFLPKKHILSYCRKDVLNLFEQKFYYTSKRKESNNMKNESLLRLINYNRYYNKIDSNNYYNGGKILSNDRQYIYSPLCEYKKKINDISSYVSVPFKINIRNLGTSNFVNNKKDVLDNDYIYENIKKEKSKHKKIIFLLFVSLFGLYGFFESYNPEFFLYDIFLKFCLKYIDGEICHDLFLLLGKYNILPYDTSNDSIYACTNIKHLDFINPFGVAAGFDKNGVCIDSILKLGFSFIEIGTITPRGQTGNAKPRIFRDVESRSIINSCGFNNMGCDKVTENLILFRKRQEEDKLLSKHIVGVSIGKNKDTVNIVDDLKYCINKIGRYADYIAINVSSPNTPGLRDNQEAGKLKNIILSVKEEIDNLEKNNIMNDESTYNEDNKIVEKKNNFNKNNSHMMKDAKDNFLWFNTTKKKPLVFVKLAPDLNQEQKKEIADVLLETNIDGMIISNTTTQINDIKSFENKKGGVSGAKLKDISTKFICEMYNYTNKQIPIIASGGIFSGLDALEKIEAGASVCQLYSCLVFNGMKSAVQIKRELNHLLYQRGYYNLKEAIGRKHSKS

Row | SMILES | z-score [1] | z-score [2] | z-score [3] | composite z-score [4] | z-score [5] | z-score [6] | z-score [7] | z-score [8] | z-score [9] | composite z-score [10]
1 | NCCCCCNC(=O)[C@@H]1C[C@@H]2C(=O)N3CCC[C@H]3C(=O)N2[C@@H]1c1ccc(O)cc1 | -0.448 | 0.2 (inactive) | 0.422 (inactive) | 0.509 (inactive) | -0.102 (inactive) | 0.801 (inactive) | -0.281 (inactive) | -0.107 (inactive) | 0.272 | -0.0663
2 | CC(C)C(=C=CC[C@@H](O)c1cccc(OCCO)c1)C[C@@H](O)c1ccccn1 | 0.828 | -1.02 (inactive) | 0.642 (inactive) | -6.55 (inactive) | -0.0342 (inactive) | 0.488 (inactive) | 0.267 (inactive) | -0.158 (inactive) | 0.463 | 0.127
3 | CCOC(=O)C1=C[C@@H](C(C)(C)C)N(S(=O)(=O)c2ccc(C)cc2)[C@H]1c1ccccc1 | -0.159 | 1.53 (inactive) | -0.562 (inactive) | -0.294 (inactive) | 0.0083 (inactive) | 1.59 (inactive) | 0.128 (inactive) | -0.0515 (inactive) | -1.11 | -0.162
4 | O=C(CS)NCCCCCNC(=O)[C@@H]1C[C@@H]2C(=O)N[C@@H](Cc3ccccc3)C(=O)N2[C@@H]1c1cccc(OCCO)c1 | -0.528 | 0.0575 (inactive) | -0.513 (inactive) | -0.148 (inactive) | 0.0067 (inactive) | 0.647 (inactive) | 0.403 (inactive) | 0.801 (inactive) | -0.0412 | -0.0911
5 | O=C(NCC(O)CO)[C@@]1(CCS(=O)(=O)c2ccccc2)COC(c2ccc(OCCCO)cc2)=N1 (stereo not given in full) | 0.114 | 0.452 (inactive) | -0.169 (inactive) | 0.699 (inactive) | -0.043 (inactive) | 1.29 (inactive) | 0.243 (inactive) | -0.135 (inactive) | -0.159 | -0.0332
6 | CCCCCCCCCCC(O)C1C=CC2C(=O)N(C)C(=O)C2N1Nc1cc(OC)c(OC)c(OC)c1 (stereo not given) | -2.36 | -1.36 (inactive) | -3.17 (inactive) | -1.3 (inactive) | 0.971 (inactive) | 0.439 (inactive) | -0.875 (inactive) | -1.12 (inactive) | -3.54 | -0.182
7 | CCCNC(=O)[C@@]1(Sc2ccc(C)cc2)CC(=O)N(C2CCCCC2)[C@@H]1c1ccc(CO)cc1I | -0.0096 | -1.07 (inactive) | 0.0674 (inactive) | -0.198 (inactive) | 0.627 (inactive) | -1.15 (inactive) | 0.29 (inactive) | 0.0883 (inactive) | -1.1 | -0.321
8 | C=CCNC(=O)[C@@H]1[C@H]2C(=O)O[C@H](c3ccccc3)[C@H](c3ccccc3)N2[C@H](c2ccc(OCCO)cc2)[C@@]12C(=O)N(C(=O)OCCOC)c1ccc(C#CCCO)cc12 | 0.266 | -0.153 (inactive) | 0.423 (inactive) | -0.767 (inactive) | 2.16 (inactive) | 1.55 (inactive) | 0.756 (inactive) | 0.298 (inactive) | 1.04 | -0.0161
9 | C=CCNC(=O)[C@@H]1[C@H]2C(=O)O[C@H](c3ccccc3)[C@H](c3ccccc3)N2[C@H](c2ccc(O)cc2)[C@@]12C(=O)Nc1ccc(C#CCC(C(=O)OC)C(=O)OC)cc12 | -0.0043 | 1.12 (inactive) | -6.93 (inactive) | -6.73 (inactive) | 1.54 (inactive) | 1.4 (inactive) | -0.0975 (inactive) | -0.112 (inactive) | -5.23 | -0.274
10 | CCN(CC)c1ccc(N2CC=CC34O[C@@H]5C=CCCOC(=O)C5[C@H]3C(=O)N(CCO)[C@@H]4C2=O)cc1 (stereo not given in full) | 0.0656 | -0.371 (inactive) | -0.281 (inactive) | -1.3 (inactive) | 0.469 (inactive) | -0.106 (inactive) | 0.449 (inactive) | 0.2 (inactive) | 0.553 | 0.0074
11 | C=C(COC)/C(=C/C[C@@H](OC(=O)c1ccncc1)c1ccccc1OCCO)c1cc(C(=O)OC)ccc1OC | 0.106 | -1.35 (inactive) | -1.03 (inactive) | -4 (inactive) | 0.825 (inactive) | 0.0248 (inactive) | 0.404 (inactive) | 0.32 (inactive) | -1.35 | -0.211
12 | C=C(C)[C@@H]1CC=C(C(O)C2C=CC3C(=O)N(c4ccccc4)C(=O)C3N2Nc2ccc(C#N)cc2)CC1 (stereo not given in full) | -1.12 | -0.111 (inactive) | -0.591 (inactive) | 0.0143 (inactive) | 1.8 (inactive) | 0.556 (inactive) | -0.688 (inactive) | -0.906 (inactive) | 0.0852 | 0.169
13 | C[C@]1(C(=O)NCCN2CCOCC2)c2ccccc2C(=O)N(Cc2cc(F)cc(C(F)(F)F)c2)[C@H]1c1ccc(CO)cc1 | -0.0395 | 0.375 (inactive) | -0.464 (inactive) | 0.376 (inactive) | 0.664 (inactive) | 0.0645 (inactive) | 1 (inactive) | 1.67 (inactive) | 0.0794 | -0.116
14 | CCN(CC)c1ccc(N2CC=CC34O[C@@H]5/C=C\CCC(C)OC(=O)C5[C@H]3C(=O)N(C(C)CO)[C@@H]4C2=O)cc1 (stereo not given in full) | 0.958 | -0.893 (inactive) | 0.259 (inactive) | 0.881 (inactive) | -1.28 (inactive) | 0.507 (inactive) | 0.966 (inactive) | 1.39 (inactive) | 0.0809 | 0.0727
15 | Cc1ccc(F)cc1S(=O)(=O)N[C@@H]1CCN(Cc2cccc3[nH]ccc23)C1 | -0.921 | -2.03 (inactive) | -0.182 (inactive) | 0.31 (inactive) | 0.343 (inactive) | -0.367 (inactive) | -0.429 (inactive) | -1.32 (inactive) | -0.504 | -0.02
16 | C=CCC(OC(C)=O)[C@@H]1[C@@H](N(Cc2cccc3ccccc23)C(=O)c2ccc(-c3ccccc3)cc2)c2cc(OCCCO)ccc2N1C(=O)c1ccc(-c2ccccc2)cc1 (stereo not given in full) | -0.132 | -0.166 (inactive) | 0.116 (inactive) | -0.948 (inactive) | 0.055 (inactive) | -0.929 (inactive) | -0.277 (inactive) | -0.228 (inactive) | 0.0263 | -0.114
17 | COCCOC(=O)N1C(=O)[C@@]2(c3ccccc31)[C@H](c1ccccc1OCCO)N1[C@H](c3ccccc3)[C@H](c3ccccc3)OC(=O)[C@H]1[C@@H]2C(=O)N1CCCCCCC1 | 0.293 | 1.7 (inactive) | -0.097 (inactive) | 0.054 (inactive) | 2.48 (inactive) | 1.39 (inactive) | 0.542 (inactive) | -1.15 (inactive) | -0.353 | 1.57
18 | CCCC=C(CCC)[C@@H](NS(=O)(=O)c1cccc2cccnc12)c1ccc(-c2ccccc2)cc1 | 1.15 | 0.928 (inactive) | 1.02 (inactive) | -0.0926 (inactive) | -0.787 (inactive) | 0.52 (inactive) | -0.24 (inactive) | -0.342 (inactive) | 1.27 | 0.072
19 | O=C1N[C@@H](Cc2ccccc2)C(=O)N2[C@@H]1C[C@@H](C(=O)O)[C@H]2c1ccc(O)cc1 | -0.425 | -1.14 (inactive) | 0.746 (inactive) | -0.708 (inactive) | -0.13 (inactive) | -0.319 (inactive) | -0.143 (inactive) | -0.803 (inactive) | 0.0674 | 0.0518
20 | CCCC=C(CCC)[C@@H](NC(=O)CCc1ccccc1)c1ccc(C(F)(F)F)cc1 | 0.561 | -0.357 (inactive) | -0.407 (inactive) | -1.39 (inactive) | 0.0944 (inactive) | 0.439 (inactive) | 0.0152 (inactive) | -0.0054 (inactive) | -0.581 | 0.0734
21 | O=C1C2C=CC(C(O)c3cc(C(F)(F)F)cc(C(F)(F)F)c3)N(Nc3ccccc3F)C2C(=O)N1c1ccccc1 (stereo not given) | -2.18 | -1.47 (inactive) | -1.09 (inactive) | -0.232 (inactive) | 1.11 (inactive) | 0.332 (inactive) | -2.31 (inactive) | -0.711 (inactive) | -3.04 | 0.0264
22 | CCCNC(=O)[C@@]1(C)c2ccccc2C(=O)N(Cc2ccccc2)[C@H]1c1ccc(CO)cc1 | -0.0367 | -0.312 (inactive) | 0.435 (inactive) | -0.0373 (inactive) | -0.0065 (inactive) | -0.637 (inactive) | 0.503 (inactive) | -0.105 (inactive) | 1.67 | -0.0701
23 | COC(=O)[C@@]1(Cc2ccc(F)cc2)[C@H]2c3cc(C(=O)N4CCCC4)n(CC4CC4)c3C[C@H]2CN1C(=O)c1ccccc1 | -1.57 | -0.443 (inactive) | -1.65 (inactive) | -0.559 (inactive) | 0.495 (inactive) | 0.056 (inactive) | -0.688 (inactive) | -0.64 (inactive) | -2.11 | 0.705
24 | CN(C)C(=O)[C@]1(CCS(=O)(=O)c2ccccc2)N=C(c2ccc(OCCCO)cc2)O[C@@H]1c1ccccc1 | 1.4 | -0.265 (inactive) | -0.342 (inactive) | 0.524 (inactive) | -0.484 (inactive) | -0.315 (inactive) | 0.582 (inactive) | -0.0986 (inactive) | -0.155 | 0.0651
25 | CC(CO)N1C(=O)[C@@H]2[C@H]3C(=O)OCC=C[C@H]3OC23C=CCN(c2ccc(Cl)cc2)C(=O)[C@@H]13 (stereo not given in full) | 0.909 | -0.414 (inactive) | 0.675 (inactive) | -0.647 (inactive) | -0.897 (inactive) | 0.0289 (inactive) | 0.864 (inactive) | 0.734 (inactive) | 0.282 | -0.394
26 | CCCCC=C[C@@H](NC(=O)c1ccccc1)c1ccccc1 | -0.35 | 0.483 (inactive) | 0.0386 (inactive) | -0.845 (inactive) | 1.43 (inactive) | 0.0455 (inactive) | -1.44 (inactive) | -1.29 (inactive) | -0.321 | 0.0348
